In PubChem BioAssay (Tox21):
Results filed as inconclusive are left out. Activity calls are given as the source filed them. Calls come from the whole dose curve; as a rule, active = well fitted cell-killing curve with a large enough effect in the repeat runs; inconclusive = weak or mixed curves, or effect the other way; inactive = no such curve, though single readings can be large or run the other way.

Assay: qHTS assay for small molecule activators of the heat shock response signaling pathway - cell viability counter screen (AID 743209); note: nearly all actives have a fitted effect of over 50% in size
Settings: HSE-bla HeLa viability, CellTiter-Glo luminescence, 5 h; series mostly up to 62.6 µM; activity change, negative = cytotoxicity: at the top concentration
Source text: U.S. Tox21 Program National Center for Advancing Translational Sciences [NCATS] NIH Chemical Genomics Center [NCGC] U.S. Environmental Protection Agency [EPA] National Institutes of Environmental Health Sciences [NIEHS] National Toxicology Program [NTP] U.S. Food and Drug Administration [FDA] Tox21 Assay Overview: Various chemicals, environmental and physiological stress conditions may lead to the activation of heat shock response/ unfolded protein response (HSR/UPR). There are three heat shock transcription factors (HSFs) (HSF-1, -2, and -4) mediating transcriptional regulation of the human HSR. To identify the compounds that activate HSR signaling, HSE-bla HeLa cell line (Invitrogen, Carlsbad, CA, USA) containing a beta-lactamase reporter gene under the control of the heat shock response elements was used to screen Tox21 10K compound library. The cytotoxicity of the Tox21 compound library against the HSE-bla HeLa cell line was tested in parallel by measuring the cell viability using CellTiter-Glo assay (Promega, Madison, WI) in the same wells.
Tox21 Assay Protocol Summary: The CellSensor HSE-bla HeLa cells (Invitrogen, Carlsbad, CA, USA) were dispensed at 1500 cells/6uL/well into 1536-well black wall/clear bottom plates using a Multidrop combi (Thermo Fisher Scientific, Waltham, MA) dispenser. After the assay plates were incubated at 37 C and 5% CO2 overnight, 23 nL of compounds dissolved in DMSO, positive controls or DMSO only was transferred to the assay plate by a Pintool station (Kalypsys, San Diego, CA). The plates were incubated at 37 C for 5 h. After 1 uL of LiveBLAzerTM B/G FRET substrate was added using a Flying Reagent Dispenser (FRD, Beckman Coulter, Indianapolis, IN, USA), the plates were incubated at room temperature for 2.5 h, and fluorescence intensity was measured by an Envision plate reader (PerkinElmer, Shelton, CT). For cell viability readout that measures cytotoxicity, 3 ul/well of CellTiter-Glo reagent was added into the assay plates using a FRD. After 30 min incubation at room temperature, the luminescence intensity in the plates was measured using a ViewLux (PerkinElmer) plate reader.
% is set by controls: 0 for no effect and ±100 for the full control effect.

**Q.** Which outcome does the source give for `CCNc1nc(NC(C)C)nc(SC)n1` here?
**A.** inactive

**Q.** For `CCCCCOC(=O)c1ccccc1C(=O)OCCCCC`, which outcome is on record?
**A.** inactive

**Q.** Which outcome does the source give for `CC(C)(C)C(O)(CCc1ccc(Cl)cc1)Cn1cncn1` (stereo not given) here?
**A.** inactive

**Q.** For `CCNc1nc(NC(C)(C)C)nc(SC)n1`, which outcome is on record?
**A.** inactive

**Q.** For `CCCCCCCCCCCC#N`, which outcome is on record?
**A.** inactive

**Q.** With `O=c1[nH]c2ccccc2c(=O)o1` as the compound, how does the outcome read?
**A.** inactive

**Q.** For `O=Cc1cccc(Oc2ccccc2)c1`, which outcome is on record?
**A.** inactive

**Q.** For `CN(C)CCO`, which outcome is on record?
**A.** inactive

**Q.** With `CC(C)C#N` as the compound, how does the outcome read?
**A.** inactive

**Q.** For `Cc1[nH]c(=O)n(C(C)(C)C)c(=O)c1Cl`, which outcome is on record?
**A.** inactive

**Q.** Which outcome does the source give for `O=[N+]([O-])c1ccccc1` here?
**A.** inactive

**Q.** For `c1ccc(-c2ccccc2)cc1`, which outcome is on record?
**A.** inactive

**Q.** For `CC(=O)C=C(C)C`, which outcome is on record?
**A.** inactive

**Q.** For `C=CC(N)=O`, which outcome is on record?
**A.** inactive

**Q.** For `c1ccc2c(c1)oc1ccccc12`, which outcome is on record?
**A.** inactive

**Q.** With `Nc1ccc(Cc2ccc(N)cc2)cc1` as the compound, how does the outcome read?
**A.** inactive

**Q.** For `NCC(O)c1ccc(O)cc1` (stereo not given), which outcome is on record?
**A.** inactive

**Q.** For `O=C1CCCN1`, which outcome is on record?
**A.** inactive

**Q.** For `CC(Br)C(=O)O` (stereo not given), which outcome is on record?
**A.** inactive

**Q.** Which outcome does the source give for `CCN(CC)CCO` here?
**A.** inactive

**Q.** With `CC1OC(C)OC(C)O1` (stereo not given) as the compound, how does the outcome read?
**A.** inactive

**Q.** With `COc1ccc2c3c1O[C@H]1[C@@H](O)C=C[C@H]4[C@@H](C2)N(C)CC[C@@]341` as the compound, how does the outcome read?
**A.** inactive

**Q.** Which outcome does the source give for `Cc1cc(Cl)ccc1O` here?
**A.** inactive

**Q.** Which outcome does the source give for `c1cc2c3c(cccc3c1)CC2` here?
**A.** inactive

**Q.** Which outcome does the source give for `O=S(=O)(c1ccc(Cl)cc1)c1cc(Cl)c(Cl)cc1Cl` here?
**A.** inactive

**Q.** Which outcome does the source give for `CCC12COCN1COC2` here?
**A.** inactive

**Q.** With `OCCN(CCO)CCO` as the compound, how does the outcome read?
**A.** inactive

**Q.** With `CCCCOC(=O)c1ccccc1C(=O)OCCCC` as the compound, how does the outcome read?
**A.** inactive

**Q.** With `Clc1cccc(Cl)c1Cl` as the compound, how does the “activity change, negative = cytotoxicity” value read?
**A.** -1.58% (inactive)

**Q.** Which outcome does the source give for `Clc1ccccc1Cl` here?
**A.** inactive

**Q.** For `C1CN2CCN1CC2`, which outcome is on record?
**A.** inactive

**Q.** For `CC(C)NC(=O)N1CC(=O)N(c2cc(Cl)cc(Cl)c2)C1=O`, which outcome is on record?
**A.** inactive

**Q.** For `CC(C)N1C(=O)c2ccccc2NS1(=O)=O`, which outcome is on record?
**A.** inactive

**Q.** For `Oc1ccccc1Cl`, which outcome is on record?
**A.** inactive

**Q.** Which outcome does the source give for `ClCCBr` here?
**A.** inactive

**Q.** For `CC(C)=C[C@@H]1[C@@H](C(=O)OCc2coc(Cc3ccccc3)c2)C1(C)C`, which outcome is on record?
**A.** inactive

**Q.** Which outcome does the source give for `CN(C)[C@@H]1C(=O)C(C(N)=O)=C(O)[C@@]2(O)C(=O)C3=C(O)c4c(O)cccc4[C@@](C)(O)[C@H]3C[C@@H]12` here?
**A.** inactive

**Q.** For `CCCC1COC(Cn2cncn2)(c2ccc(Cl)cc2Cl)O1` (stereo not given), which outcome is on record?
**A.** inactive

**Q.** Which outcome does the source give for `COC(=O)NC(=S)Nc1ccccc1NC(=S)NC(=O)OC` here?
**A.** inactive

**Q.** Which outcome does the source give for `CC(C)(C)OOC(C)(C)C` here?
**A.** inactive
